Assay outcomes deposited in PubChem BioAssay by several laboratories.
Shown are actives, neighbours in structure and some others; about 6.9% of the full set was active somewhere.
MPTP block = mitochondrial permeability transition pore inhibitors, primary screen, biochemical, isolated mouse mitochondria, absorbance; Ca2+ swelling absorbance, 30 min; inhibition, % at 10 µM; 360,000 tested, 1.4% active;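 active = inhibition of 50% or more, scaled per plate between neutral and stimulator controls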
CSC inhib = cancer stem cell viability inhibitors, primary screen, luminescence; cancer stem cell-like cells viability; inhibition, % at 7.5 µM; 300,000 tested, 1.1% active; AID 2717, 2010; in the data active = inhibition above about 75%; tested in HMLE shEcad cells
Beta apoptosis = inhibitors of cytokine-induced beta cell apoptosis, primary screen, luminescence; INS-1E cytokine-induced death, ATP luminescence, 48 h; percent of positive-control rescue, neutral wells zero; protection from apoptosis, % (test concentration not listed); 300,000 tested, 0.8% active; AID 435005, 2010;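 active = Every replicate reaches about 75%, or at least half do and their mean reaches it too, limit read from the data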;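 also: higher means more ATP so stronger rescue from cytokine killing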
NR3A LBD binder = binders of NR3A ligand-binding domain, primary screen, biophysical, differential scanning fluorimetry, uHTS | Glutamate receptor ionotropic, NMDA 3A (GRIN3A) ligand-binding domain | NR3A LBD differential scanning fluorimetry, Tm shift; 0% = protein alone, 100% = glycine-bound protein | Tm shift relative to glycine control, % at 25 µM | 340,000 tested, 2.5% active;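 active = melting temperature shift of at least 10% of the positive control shift, at one fixed dose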
SKKanGAS inh = S. pyogenes SKKanGAS growth inhibitors in kanamycin, primary screen, streptokinase expression inhibitor project, SKKanGAS strain, BacTiter-Glo luminescence; 6 h; inhibition, % at 7.5 µM; 300,000 tested, 1.3% active;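 active = mean replicate score, as percent of positive control median, at least 50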;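 also: strain carries kanamycin resistance gene driven by streptokinase promoter and grows in 40 µg/ml kanamycin; loss of luminescence reflects streptokinase promoter inhibition or plain growth inhibition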
Mdm2-MdmX inh = inhibitors of human Mdm2-MdmX association, primary screen, cell-based, luminescence, split luciferase, SaOS-2, uHTS; Protein Mdm4 (Homo sapiens) + E3 ubiquitin-protein ligase Mdm2 (Homo sapiens), …; SaOS-2 split-luciferase Mdm2/MdmX complementation; inhibition, % at 8 µM; 330,000 tested, 3% active; AID 485346, 2010;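 active = inhibition of at least 50% at 8 µM in the primary screen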
Target sequence (O15151 whole entry, looked up): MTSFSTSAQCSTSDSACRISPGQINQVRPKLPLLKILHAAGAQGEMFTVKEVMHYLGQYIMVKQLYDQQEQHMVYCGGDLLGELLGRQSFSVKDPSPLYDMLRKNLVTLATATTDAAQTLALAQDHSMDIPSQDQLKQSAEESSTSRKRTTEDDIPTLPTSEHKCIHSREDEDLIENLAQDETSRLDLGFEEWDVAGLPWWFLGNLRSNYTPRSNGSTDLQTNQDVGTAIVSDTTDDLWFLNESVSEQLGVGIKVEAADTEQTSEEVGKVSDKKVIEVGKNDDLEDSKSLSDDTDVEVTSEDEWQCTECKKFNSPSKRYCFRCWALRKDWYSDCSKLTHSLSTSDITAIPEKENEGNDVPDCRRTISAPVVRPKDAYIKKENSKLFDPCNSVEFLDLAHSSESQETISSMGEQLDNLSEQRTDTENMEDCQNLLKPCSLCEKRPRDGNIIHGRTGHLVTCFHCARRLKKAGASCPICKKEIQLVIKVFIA
Target sequence (Q00987 whole entry, looked up): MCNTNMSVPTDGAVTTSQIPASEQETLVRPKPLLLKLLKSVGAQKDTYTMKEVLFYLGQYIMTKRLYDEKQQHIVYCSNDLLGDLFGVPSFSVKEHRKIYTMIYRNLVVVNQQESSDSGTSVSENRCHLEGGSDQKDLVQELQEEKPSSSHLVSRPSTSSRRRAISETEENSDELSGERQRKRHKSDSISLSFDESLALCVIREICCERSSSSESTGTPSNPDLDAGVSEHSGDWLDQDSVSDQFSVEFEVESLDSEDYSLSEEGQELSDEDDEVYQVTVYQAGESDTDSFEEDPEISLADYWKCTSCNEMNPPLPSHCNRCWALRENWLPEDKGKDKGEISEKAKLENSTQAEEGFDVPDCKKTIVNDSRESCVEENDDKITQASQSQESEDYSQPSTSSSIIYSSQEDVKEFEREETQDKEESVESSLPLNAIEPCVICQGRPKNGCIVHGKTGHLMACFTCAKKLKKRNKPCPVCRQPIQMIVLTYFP
Mdm2 MdmX conf = Mdm2-MdmX complex disruptors, retested hits, confirmation, luminescence, single concentration; Mdm2-MdmX binding, luminescent assay; AID 489028, 2010; shares compounds with Mdm2-MdmX inh; 10,000 tested, 55% active; inhibition, % at 8 µM; in the data active = inhibition above about 40%
Full FLuc ctr = full-length luciferase signal inhibition, confirmation, counter-screen for Mdm2/MdmX interaction inhibitor project, cell-based, single concentration, SaOS-2; AID 504607, 2011; inhibition, % at 8 µM; shares compounds with Mdm2-MdmX inh; SaOS-2 full-length luciferase counterscreen, luminescence; 6,200 tested, 77% active;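 active = mean inhibition at 8 µM reaching about 37%, which flags the compound as non-specific, limit read from the data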;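 also: p53-null SaOS-2 cells with luciferase driven by a doxycycline-inducible promoter; compound on cells about two nights before reading with doxycycline added after day one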
Large screens that a line does not name were inactive (follow-up assays come after a bar, where shown).

Cc1nnnn1/C(=C\c1ccccc1)C(=O)OCC(=O)NC1CCCCC1	Mdm2-MdmX inh 62 | Mdm2 MdmX conf 45 | Full FLuc ctr 45
COc1ccccc1NC(=O)CC12CC3CC(CC(Br)(C3)C1)C2	none
CCCCCCCCCCOC(=O)Cn1c(COc2ccccc2)[n+](C)c2ccccc21	CSC inhib 103, Beta apoptosis 129, SKKanGAS inh 81, Mdm2-MdmX inh 69 | Mdm2 MdmX conf 72 | Full FLuc ctr inactive
Cc1cc(-n2cnnn2)cc(C)c1S(=O)(=O)N(C)c1ccccc1	none
O=C(CCCCn1ccc(=O)[nH]c1=O)Nc1ccc(C(=O)O)c(O)c1	none (no result: CSC inhib, Beta apoptosis, SKKanGAS inh, Mdm2-MdmX inh)
Cc1cccc(CSc2nnc3c(n2)[nH]c2ccccc23)c1	none
CCCCC(=O)NC(c1ccccc1)c1ccc2cccnc2c1O (centres undefined)	CSC inhib 110, Beta apoptosis 99, Mdm2-MdmX inh 72 | Mdm2 MdmX conf 88 | Full FLuc ctr 50
Cc1[nH]c2ccccc2c1/C=C/c1nc2ccccc2c(=O)n1-c1ccc([N+](=O)[O-])cc1	Mdm2-MdmX inh 64 | Mdm2 MdmX conf inactive
Nc1ncnc2c1C(c1ccccc1)c1c(ccc3ccccc13)O2 (centres undefined)	Mdm2-MdmX inh 88.0 (no result: CSC inhib, SKKanGAS inh) | Mdm2 MdmX conf 53.1 | Full FLuc ctr 62.8
CC(C)N=C(NS(=O)(=O)c1ccccc1)C(Cl)(Cl)Cl	Mdm2-MdmX inh 83 | Mdm2 MdmX conf 60 | Full FLuc ctr 74
Cc1c(C(=O)NCCC2=CCCCC2)oc2ccc(S(=O)(=O)N3CCOCC3)cc12	Mdm2-MdmX inh 53.8 (no result: SKKanGAS inh) | Mdm2 MdmX conf inactive
Cc1ccc(C2CC(c3cccs3)=NN2C(=O)CCl)cc1 (centres undefined)	Mdm2-MdmX inh 100 (no result: NR3A LBD binder) | Mdm2 MdmX conf 96 | Full FLuc ctr 53
COc1ccccc1C(CCNCc1ccc(N(C)C)cc1)c1ccc(OC(C)C)cc1 (centres undefined)	CSC inhib 103.0, Beta apoptosis 113.7, Mdm2-MdmX inh 97.1 | Mdm2 MdmX conf 58.1 | Full FLuc ctr 56.9
C/C(=N\NC(=O)COc1ccc(C(C)(C)C)cc1)c1cc2ccccc2o1	none
c1ccc(C(c2ccccc2)c2ccn[nH]2)cc1	none
C(=N\Nc1nc2ccccc2[nH]1)/c1cccc2cccnc12	CSC inhib 100.4, Mdm2-MdmX inh 65.2 (no result: Beta apoptosis) | Mdm2 MdmX conf 66.4 | Full FLuc ctr 45.1
O=C1OC(Nc2ccc3c(c2)OCO3)c2ccccc21 (centres undefined)	Mdm2-MdmX inh 70.1 | Mdm2 MdmX conf 41.1 | Full FLuc ctr 54.8
COc1ccc(/C=N/NC(=O)c2cccnc2)cc1COc1ccc([N+](=O)[O-])c(C)c1	Mdm2-MdmX inh 52 | Mdm2 MdmX conf 55 | Full FLuc ctr 48
Cc1occc1C(=O)O/N=C(\N)c1ccc(Cl)cc1	Mdm2-MdmX inh 100 (no result: Beta apoptosis) | Mdm2 MdmX conf 50 | Full FLuc ctr 148
CC(=O)OC(C=C(C)C)C/C(C)=C/COc1c2ccoc2cc2oc(=O)ccc12 (centres undefined)	none (no result: CSC inhib, Beta apoptosis, SKKanGAS inh, Mdm2-MdmX inh)
CC(C)c1ccc(N=C(N)N=C(N)N)cc1	none
O=c1cc(-c2ccc(O)cc2)oc2c([C@@H]3O[C@H](CO)[C@@H](O)[C@H](O)[C@H]3O)c(O)c([C@@H]3O[C@H](CO)[C@@H](O)[C@H](O)[C@H]3O)c(O)c12	none
Cc1nc2scc(-c3ccccc3)c2c(=O)n1N=C1C=CC(=O)C=C1	Mdm2-MdmX inh 70 (no result: MPTP block, CSC inhib, Beta apoptosis) | Mdm2 MdmX conf 42 | Full FLuc ctr inactive
COc1cc2c(OC(C)=O)c3c(c(-c4ccc5c(c4)OCO5)c2cc1OC)C(=O)OC3	Mdm2-MdmX inh 86 | Mdm2 MdmX conf 74 | Full FLuc ctr 48
CCOC(=O)c1[nH]c2ccc(F)cc2c1NC(=O)CN1CCN(C/C=C/c2ccccc2)CC1	Mdm2-MdmX inh 56.6 | Mdm2 MdmX conf inactive
CCN(CC)CCN(C(=O)c1ccc(Br)s1)c1nc2cc3c(cc2s1)OCCO3	none
CCOc1ccc(N(CC(=O)Nc2ccccc2OC)S(=O)(=O)c2ccccc2)cc1	Mdm2-MdmX inh 57.9 | Mdm2 MdmX conf 63.2 | Full FLuc ctr 78.7
COc1cc(C#N)c(NS(=O)(=O)c2ccc3[nH]c(=O)sc3c2)cc1OC	none
CCc1cccc(C)c1NC(=O)CN1C(=O)NC(C)(CCC(C)C)C1=O (centres undefined)	none (no result: SKKanGAS inh)
CCOC(=O)C(C(=O)OCC)C(C(=O)OCC)N1CCOCC1 (centres undefined)	Mdm2-MdmX inh 100.5 (no result: Beta apoptosis) | Mdm2 MdmX conf inactive
Cc1ccc2nc(Cl)c(/C=N/NC(=O)[C@H]3C[C@@H]3c3ccccc3)cc2c1	none
CC(OC(=O)C1CC(=O)N(Cc2ccco2)C1)C(=O)Nc1ccccc1[N+](=O)[O-] (centres undefined)	none (no result: SKKanGAS inh)
CCc1nc2c(OCc3cc(Cl)cc(Cl)c3)cccn2c1N(C)C(=O)c1ccc(C)cc1	none (no result: CSC inhib, Beta apoptosis, NR3A LBD binder, SKKanGAS inh, Mdm2-MdmX inh)
CCC(=O)Nc1nc2ccc(NC(C)=O)cc2s1	none
C=CCn1c(Cc2ccccc2)nc2c(cnn2-c2ccccc2)c1=O	none
CC1C(=O)Nc2ccc(S(=O)(=O)NCCc3ccc(Cl)cc3)cc2NC1=O (centres undefined)	none
COc1ccc(-c2cc3nc(CCl)[nH]c(=O)c3s2)cc1	SKKanGAS inh inconclusive, Mdm2-MdmX inh 94.9 | Mdm2 MdmX conf inactive
NC(c1ccccc1)c1csc(NC(=O)Nc2cccc(Cl)c2)n1 (centres undefined)	none (no result: CSC inhib, Beta apoptosis, NR3A LBD binder, SKKanGAS inh, Mdm2-MdmX inh)
Cc1ccc(Nc2c(-c3ccccn3)nc3ccc(C)cn23)cc1	CSC inhib 111.8, Beta apoptosis 97.4, SKKanGAS inh 97.4, Mdm2-MdmX inh 74.2 | Mdm2 MdmX conf 90.0 | Full FLuc ctr 51.5
Cc1cc(C(=O)N/N=C/c2ccc([N+](=O)[O-])o2)c(C)o1	none
Cc1cc(O)c(C(C)C)cc1C1(c2cc(C(C)C)c(O)cc2C)OC(=O)c2ccccc21	CSC inhib 150.1, NR3A LBD binder 11.4, SKKanGAS inh 84.3, Mdm2-MdmX inh 99.6 | Mdm2 MdmX conf 58.4 | Full FLuc ctr inactive
COc1ccc(CNCCC(c2ccc(OC(C)C)cc2)c2ccccc2OC)cc1 (centres undefined)	CSC inhib 102.6, Beta apoptosis inconclusive, Mdm2-MdmX inh 96.5 | Mdm2 MdmX conf 53.7 | Full FLuc ctr 68.1
CCCCc1ccc(NC(=O)CSc2nc(=O)n(CCN(CC)CC)c3c2CCC3)cc1	CSC inhib 80, Mdm2-MdmX inh 59 | Mdm2 MdmX conf inactive | Full FLuc ctr 62
Cc1cccc(Nc2nc(N)nc(CCl)n2)c1	Mdm2-MdmX inh 68 | Mdm2 MdmX conf 64 | Full FLuc ctr 61
Cc1ccc(Cc2nnc3n(-c4ccccc4)nc(C(=O)c4ccccc4)n3c2=O)cc1	Mdm2-MdmX inh 53 (no result: Beta apoptosis) | Mdm2 MdmX conf 58 | Full FLuc ctr 53
